# Measured values reported in the supplement of paper PMC12282887.
# ± gives the standard deviation of the averaged measurements.
# How the values were obtained:
# Experiment in all cases: promoter activity interaction Z-score (Lux/OD deviation from empty-vector control); higher = stronger promoter induction by the compound
# [1] = tested on: E. coli BW25113 acrABp lux reporter
# Procedure, shortened: (§1)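 Low-copy luxCDABE promoter reporters were carried by E. coli BW25113, either wild type or lacking one of three genes, grown in 40 µl LB Lennox in 384-well plates at 37°C. Each compound was run at four 1:2 dilutions in biological duplicates, with OD600 and luminescence read every 30 min for 12 h. Integration used 0–8 h for wild type and 1–9 h for deletion strains, and wells under 10% of the median growth value were removed. Luminescence normalised to growth was fitted against a control, and the Z-transformed residual is the score.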
# [2] = tested on: E. coli BW25113 micFp lux reporter
# Procedure, shortened: as §1
# [3] = tested on: E. coli BW25113 ompFp lux reporter
# Procedure, shortened: as §1
# [4] = tested on: E. coli BW25113 robp lux reporter
# Procedure, shortened: as §1
# [5] = tested on: E. coli BW25113 soxSp lux reporter
# Procedure, shortened: as §1
# [6] = tested on: E. coli BW25113 tolCp lux reporter
# Procedure, shortened: as §1
# [7] = 1 µg/ml, genetic background: wild type
# [8] = 1 µg/ml, genetic background: ΔmarA
# [9] = 1 µg/ml, genetic background: Δrob
# [10] = 1 µg/ml, genetic background: ΔsoxS
# [11] = 1.9 µg/ml, genetic background: wild type
# [12] = 1.9 µg/ml, genetic background: ΔmarA
# [13] = 1.9 µg/ml, genetic background: Δrob
# [14] = 1.9 µg/ml, genetic background: ΔsoxS
# [15] = 3.8 µg/ml, genetic background: wild type
# [16] = 3.8 µg/ml, genetic background: ΔmarA
# [17] = 3.8 µg/ml, genetic background: Δrob
# [18] = 3.8 µg/ml, genetic background: ΔsoxS
# [19] = 7.7 µg/ml, genetic background: wild type
# [20] = 7.7 µg/ml, genetic background: ΔmarA
# [21] = 7.7 µg/ml, genetic background: Δrob
# [22] = 7.7 µg/ml, genetic background: ΔsoxS
compound,measurement,setting,value
NC1CONC1=O (stereo unspecified) [Cycloserine D],promoter activity interaction Z-score,[1]; [7],0.0277 ± 0.22
same,promoter activity interaction Z-score,[1]; [8],0.657 ± 0.33
same,promoter activity interaction Z-score,[1]; [9],-0.0729 ± 0.055
same,promoter activity interaction Z-score,[1]; [10],0.00357 ± 0.22
same,promoter activity interaction Z-score,[1]; [11],-0.389 ± 0.056
same,promoter activity interaction Z-score,[1]; [12],0.57 ± 0.12
same,promoter activity interaction Z-score,[1]; [13],0.0199 ± 0.26
same,promoter activity interaction Z-score,[1]; [14],-0.339 ± 0.62
same,promoter activity interaction Z-score,[1]; [15],-0.136 ± 0.039
same,promoter activity interaction Z-score,[1]; [16],-0.29 ± 0.2
same,promoter activity interaction Z-score,[1]; [17],0.00284 ± 0.03
same,promoter activity interaction Z-score,[1]; [18],-0.0366 ± 0.12
same,promoter activity interaction Z-score,[1]; [19],-0.588 ± 0.2
same,promoter activity interaction Z-score,[1]; [20],-0.128 ± 0.24
same,promoter activity interaction Z-score,[1]; [21],-0.0882 ± 0.11
same,promoter activity interaction Z-score,[1]; [22],-0.319 ± 0.24
same,promoter activity interaction Z-score,[2]; [7],0.0376 ± 0.12
same,promoter activity interaction Z-score,[2]; [8],-0.00943 ± 0.084
same,promoter activity interaction Z-score,[2]; [9],-0.118 ± 0.074
same,promoter activity interaction Z-score,[2]; [10],-0.0115 ± 0.022
same,promoter activity interaction Z-score,[2]; [11],-0.417 ± 0.2
same,promoter activity interaction Z-score,[2]; [12],-0.00494 ± 0.0052
same,promoter activity interaction Z-score,[2]; [13],-0.0732 ± 0.01
same,promoter activity interaction Z-score,[2]; [14],-0.388 ± 0.035
same,promoter activity interaction Z-score,[2]; [15],-0.305 ± 0.5
same,promoter activity interaction Z-score,[2]; [16],-0.0376 ± 0.047
same,promoter activity interaction Z-score,[2]; [17],-0.0224 ± 0.047
same,promoter activity interaction Z-score,[2]; [18],-0.251 ± 0.019
same,promoter activity interaction Z-score,[2]; [19],-0.38 ± 0.0041
same,promoter activity interaction Z-score,[2]; [20],0.0683 ± 0.028
same,promoter activity interaction Z-score,[2]; [21],0.105 ± 0.092
same,promoter activity interaction Z-score,[2]; [22],-0.294 ± 0.16
same,promoter activity interaction Z-score,[3]; [7],0.314 ± 0.21
same,promoter activity interaction Z-score,[3]; [8],0.134 ± 0.086
same,promoter activity interaction Z-score,[3]; [9],-0.394 ± 0.46
same,promoter activity interaction Z-score,[3]; [10],0.0539 ± 0.036
same,promoter activity interaction Z-score,[3]; [11],-0.14 ± 0.24
same,promoter activity interaction Z-score,[3]; [12],0.387 ± 0.13
same,promoter activity interaction Z-score,[3]; [13],-0.422 ± 0.075
same,promoter activity interaction Z-score,[3]; [14],-0.381 ± 0.19
same,promoter activity interaction Z-score,[3]; [15],-0.202 ± 0.043
same,promoter activity interaction Z-score,[3]; [16],0.194 ± 0.031
same,promoter activity interaction Z-score,[3]; [17],0.0558 ± 0.16
same,promoter activity interaction Z-score,[3]; [18],0.0329 ± 0.09
same,promoter activity interaction Z-score,[3]; [19],-0.567 ± 0.3
same,promoter activity interaction Z-score,[3]; [20],0.0892 ± 0.075
same,promoter activity interaction Z-score,[3]; [21],0.153 ± 0.069
same,promoter activity interaction Z-score,[3]; [22],-0.485 ± 0.02
same,promoter activity interaction Z-score,[4]; [7],0.73 ± 0.71
same,promoter activity interaction Z-score,[4]; [8],0.0767 ± 0.37
same,promoter activity interaction Z-score,[4]; [9],0.466 ± 0.27
same,promoter activity interaction Z-score,[4]; [10],0.49 ± 0.31
same,promoter activity interaction Z-score,[4]; [11],-0.277 ± 0.26
same,promoter activity interaction Z-score,[4]; [12],0.295 ± 0.52
same,promoter activity interaction Z-score,[4]; [13],0.186 ± 0.67
same,promoter activity interaction Z-score,[4]; [14],0.471 ± 0.99
same,promoter activity interaction Z-score,[4]; [15],-0.466 ± 0.068
same,promoter activity interaction Z-score,[4]; [16],0.31 ± 0.081
same,promoter activity interaction Z-score,[4]; [17],0.0139 ± 0.21
same,promoter activity interaction Z-score,[4]; [18],-0.224 ± 0.093
same,promoter activity interaction Z-score,[4]; [19],-1.02 ± 0.081
same,promoter activity interaction Z-score,[4]; [20],-0.102 ± 0.31
same,promoter activity interaction Z-score,[4]; [21],-0.282 ± 0.25
same,promoter activity interaction Z-score,[4]; [22],-0.361 ± 0.67
same,promoter activity interaction Z-score,[5]; [7],0.217 ± 0.043
same,promoter activity interaction Z-score,[5]; [8],0.0924 ± 0.0091
same,promoter activity interaction Z-score,[5]; [9],0.0464 ± 0.16
same,promoter activity interaction Z-score,[5]; [10],0.093 ± 0.016
same,promoter activity interaction Z-score,[5]; [11],-0.193 ± 0.011
same,promoter activity interaction Z-score,[5]; [12],0.076 ± 0.02
same,promoter activity interaction Z-score,[5]; [13],-0.205 ± 0.024
same,promoter activity interaction Z-score,[5]; [14],0.164 ± 0.2
same,promoter activity interaction Z-score,[5]; [15],-0.0918 ± 0.052
same,promoter activity interaction Z-score,[5]; [16],-0.113 ± 0.019
same,promoter activity interaction Z-score,[5]; [17],0.0335 ± 0.083
same,promoter activity interaction Z-score,[5]; [18],-0.0149 ± 0.074
same,promoter activity interaction Z-score,[5]; [19],-0.198 ± 0.27
same,promoter activity interaction Z-score,[5]; [20],-0.171 ± 0.14
same,promoter activity interaction Z-score,[5]; [21],-0.117 ± 0.11
same,promoter activity interaction Z-score,[5]; [22],-0.174 ± 0.047
same,promoter activity interaction Z-score,[6]; [7],0.33 ± 0.084
same,promoter activity interaction Z-score,[6]; [8],1.18 ± 0.26
same,promoter activity interaction Z-score,[6]; [9],-0.401 ± 0.15
same,promoter activity interaction Z-score,[6]; [10],-0.259 ± 0.83
same,promoter activity interaction Z-score,[6]; [11],-0.543 ± 0.64
same,promoter activity interaction Z-score,[6]; [12],-0.33 ± 0.62
same,promoter activity interaction Z-score,[6]; [13],-0.224 ± 0.69
same,promoter activity interaction Z-score,[6]; [14],0.645 ± 0.11
same,promoter activity interaction Z-score,[6]; [15],0.289 ± 0.26
same,promoter activity interaction Z-score,[6]; [16],0.197 ± 0.06
same,promoter activity interaction Z-score,[6]; [17],0.242 ± 0.12
same,promoter activity interaction Z-score,[6]; [18],-0.045 ± 0.33
same,promoter activity interaction Z-score,[6]; [19],-1.06 ± 0.73
same,promoter activity interaction Z-score,[6]; [20],-0.822 ± 0.7
same,promoter activity interaction Z-score,[6]; [21],-0.397 ± 0.29
same,promoter activity interaction Z-score,[6]; [22],-0.568 ± 0.58
